Percent Effect data for 95 molecules are collected here from ChEMBL document CHEMBL3988442, “University of Dundee, Small-Polar-MMV Screening Library” (2021).

Where “and” joins values, the source holds several entries; their conditions need not be identical. Identical values can stand only once. In all, about 67,000 compounds went through this assay and about 40 (0.06%) showed an effect of 50% or more. This is one part of a sample in which strong results are shown more often than they occur.

This assay concerns the target T1, Coenzyme A biosynthesis bifunctional protein CoaBC (Mycobacterium tuberculosis (strain ATCC 25618 / H37Rv)) (UniProt P9WNZ1).
T1 sequence (whole entry): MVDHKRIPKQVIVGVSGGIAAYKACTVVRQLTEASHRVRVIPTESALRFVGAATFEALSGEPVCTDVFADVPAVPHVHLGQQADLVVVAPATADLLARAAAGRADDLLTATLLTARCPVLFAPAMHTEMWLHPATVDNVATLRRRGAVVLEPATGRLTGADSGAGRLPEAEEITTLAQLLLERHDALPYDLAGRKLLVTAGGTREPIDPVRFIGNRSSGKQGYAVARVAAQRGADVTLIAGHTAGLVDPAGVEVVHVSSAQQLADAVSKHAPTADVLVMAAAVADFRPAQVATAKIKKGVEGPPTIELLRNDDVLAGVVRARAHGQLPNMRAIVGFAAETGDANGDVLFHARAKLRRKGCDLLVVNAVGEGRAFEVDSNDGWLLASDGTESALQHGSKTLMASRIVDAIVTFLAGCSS
Kind of assay: Biomol Green assay for MtCoaBC inhibitor, OD650 read. Type of assay: functional. The arrangement: scale not given: in the data most compounds retested in dose-response had high values. Particulars: 30 µM.
As to `Cc1ccc(-n2cc(S(=O)(=O)Nc3cccc(C(=O)O)c3C)cn2)cc1`, the Percent Effect is 0.726%. To `O=C(CC1CC1)N1CC[C@H]2[C@@H]1CCC(=O)N2c1cccnc1` belongs 5.4%; to `O=C(NC1CC1)[C@@H]1CCO[C@@H]2CCN(C3CCCC3)C[C@H]21`, 7.17%. To `COCc1cccc(C(=O)N2C[C@H]3CC[C@@H]2CN(Cc2cscn2)C3)n1` belongs 1.53%. Take `CN(Cc1ccccn1)C(=O)[C@H]1CO[C@H]2CCN(CC3CC3)C[C@H]2C1`: the Percent Effect worked out at 1.98%.

Turning to `CNC(=O)N1CC[C@@H]2CN(Cc3cccc(Cl)c3)S(=O)(=O)[C@@H]2CC1`, the Percent Effect is 6.19%.

As to `O=C1N[C@@H]2CCN(C(=O)C3CCC3)[C@@H]2C(=O)N1c1ccc(F)cc1`, the Percent Effect amounted to 0.226%. For `Cc1cc(N2CCC(O)CC2)nc(C)n1` the value was 11.1%; for `Cc1cnn(CC2CCCN2Cc2ncc(-c3ccccc3)o2)c1` (stereo not given), 2.73%. To `CN1CCN(C[C@H]2OC[C@@H]3CCN(Cc4ccsc4)C[C@@H]32)CC1` belongs -5.68%; to `CC(C)c1nc(C(=O)N2C[C@H]3CC[C@@H]2CN(C2CCOCC2)C3)cs1`, 5.66%.

Regarding `O=C(O)COc1ccc(CN2CCCC(CCc3ccccc3)C2)cc1` (stereo not given), the Percent Effect was 94.3% and 88.4%. Consider `O=C(NCCC(=O)N1CCCC1)c1cccnc1`, for which the Percent Effect is 0.943%. To `Cc1ccc(NS(=O)(=O)c2cnn(-c3ccccc3)c2)c(C(=O)O)c1` belongs 64.4% and 43.6%. Consider `COCc1nc2cc(NCc3ccc(C)o3)ccc2o1`, for which the Percent Effect stood at 13%. To `Cc1cccc(C(=O)N2CCCC(c3noc(C)n3)C2)n1` (stereo not given) belongs -20.7%; to `CCOC(=O)[C@]12CCCN(Cc3ccco3)C[C@H]1CN(CCN(C)C)C2`, 3.17%.

As to `O=C1CC[C@H]2CN(c3ncc(F)cn3)CC[C@H]2N1CCc1c[nH]cn1`, the Percent Effect was -3.02%.

Take `CNC(=O)[C@H]1C[C@@H]2CN(S(=O)(=O)c3ccc(C)cc3)C[C@@H]2N1C`: the Percent Effect was 1.63%.

For `CC(C)CC(NC(=O)c1ccco1)c1nc2cccnc2n1C` (stereo not given), the Percent Effect was -9.45%.

On to `COc1cc(C2CC(=O)c3c(O)cc(O)cc3O2)ccc1O` (stereo not given), for which the Percent Effect amounted to 7%. To `Cc1cccc2c1nc(COCC(=O)O)n2-c1ccsc1` belongs 5.35%; to `COc1ccc(CN2C[C@H]3CCC[C@@H](CN(C)C4CC4)[C@H]3C2)cn1`, -25.8%; to `CC1CCN(C[C@H]2CN3CC[C@H]2C[C@@H]3CNC(=O)c2ccco2)CC1`, -15.2%. `CN(Cc1cnccn1)C(=O)[C@@]12CNC[C@@H]1CN(Cc1ccccc1)C2`: the Percent Effect stood at 2.15%. For `COc1cccc(S(=O)(=O)N2CCN(C)[C@@H]3CS(=O)(=O)C[C@@H]32)c1` the value was -2.92%; for `O=C(c1ccsc1)N1CCO[C@@H]2CN(Cc3cccs3)C[C@@H]2C1`, -4.58%. To `Cc1nc(CN2CC[C@H]3[C@@H]2CCC(=O)N3c2cnn(C)c2)cs1` belongs -3.58%; to `COC[C@@]12CC[C@@H](N3CCOCC3)C[C@H]1CCN(c1cnccn1)C2`, -5.95%; to `Cc1noc([C@H]2C[C@@H]3CCN(CC4CCOCC4)C[C@H]3O2)n1`, 14.2%. `CN1C(=O)CO[C@H]2CN(C(=O)Nc3ccc(F)cc3)C[C@H]21`: the Percent Effect is 9.63%. With `O=C(NC1CCC1)[C@@H]1C[C@@H]2CCN(Cc3ccncc3)C[C@H]2O1`, the Percent Effect is 4.7%. On to `CCOCC1CN(C(=O)C2=CCCC2)Cc2cnn(CC)c21` (stereo not given), for which the Percent Effect is 12.8%.

Turning to `COc1ccc(NC2(C(=O)N3CCn4cncc4C3)CCCC2)cc1`, the Percent Effect was 8.96%.

`COc1ccc(CN2CCCC2)cc1Oc1ccc(NC(C)=O)cc1`: the Percent Effect worked out at 1.65%. For `Cc1cc(CN2C[C@@H]3CCCO[C@@H]3[C@H](N(C)C(C)C)C2)no1` the value was 9.94%. To `COc1ccc(C2CC(=O)c3c(O)cc(O)cc3O2)cc1O` (stereo not given) belongs 17.8%.

For `O=C1OCCN1CC(=O)N1C[C@H]2CC[C@@H]1CN(C(=O)c1cccnc1)C2`, the Percent Effect is 7.56%. To `CC(C)CC(=O)N1CC[C@@H]2CN(CC(=O)N(C)C)S(=O)(=O)[C@@H]2CC1` belongs 2.32%. To `COCCN1C(=O)[C@]2(CC[C@@H]3CN(S(=O)(=O)CC(C)C)C[C@@H]32)N=C1C` belongs -3.81%. For `CCN1C[C@H]2CCN(C(=O)NC)CC[C@H]2S1(=O)=O` the value was 8.02%; for `O=C(c1cscn1)N1C[C@@H]2C[C@@H](c3nnc(C4CC4)o3)O[C@@H]2C1`, 0.38%; for `Cc1ccc(CN2CCOCC2c2[nH]ncc2C)cn1` (stereo not given), -2.47%. For `CN1[C@H](Cn2cccn2)C[C@@H]2CN(Cc3cccs3)CC[C@@H]21`, the Percent Effect was found to be 5.67%. To `Cc1ccsc1CN1C[C@@H]2COC[C@]2(CNC(=O)c2ccco2)C1` belongs 2.1%; to `COc1ccc(-n2cc(CNC(=O)c3ccccn3)nn2)cc1`, 6.21%; to `CO[C@@H]1CN(Cc2scnc2C)[C@@H]2CCCO[C@@H]21`, -51.5%.

Turning to `Cc1ccccc1CC(=O)N1C[C@@H]2COC[C@]2(CN(C)C)C1`, the Percent Effect was -10.9%. For `O=C(O)c1cc(-n2cc3c(n2)CCC3)cc(S(=O)(=O)N2CCOCC2)c1` the value was -5.92%; for `CN(Cc1cccnc1)C1COC2(CCN(Cc3nccs3)CC2)C1` (stereo not given), 1.85%; for `COCCC(Cc1cccc(Br)c1)C(N)=O` (stereo not given), 4.72%.

For `O=C(NCC1CCOCC1)[C@@H]1C[C@@H]2[C@@H](CCN2Cc2ccoc2)O1`, the Percent Effect was 2.96%. In the case of `O=C1NCCO[C@H]2CN(C(=O)c3cccs3)CC[C@@H]12`, the Percent Effect is 2.96%. For `O=C(c1cnccn1)N1C[C@@H]2C[C@@H](c3nc(C4CC4)cs3)O[C@@H]2C1` the value was 2.75%; for `COCCNC(=O)C[C@@H]1COC[C@H]2CN(CC3CCOCC3)C[C@@H]12`, -2.48%; for `O=C1[C@H]2CN(C3CCOC3)C[C@H]2CN1c1ccccc1` (stereo not given in full), 2.66%. Consider `Cc1ccc(NS(=O)(=O)c2cnn(Cc3ccccc3)c2)c(C(=O)O)c1`, for which the Percent Effect was determined as 0.726%. Turning to `CN(C)C(C(=O)N1CCC(CCO)CC1)c1ccccc1F` (stereo not given), the Percent Effect turned out to be 10.1%. To `CC(=O)N1[C@H](Cn2cncn2)C[C@@H]2CN(c3ccc(C)nn3)CC[C@@H]21` belongs 6.82%; to `CC(C)C(NC(=O)NCC1CC1)c1nnc2n1CCC2` (stereo not given), -0.508%. Turning to `Cc1cc(CN2CCCC2)cc(Oc2ccc3c(c2)CC(CN)O3)c1` (stereo not given), the Percent Effect turned out to be 3.85%. To `COCCNC(=O)[C@H]1CN(Cc2sccc2C)C[C@H]2OCC[C@@H]12` belongs 2.59%. To `CC(C)CCN1C[C@H]2C[C@H](C(=O)N3CCCC3)[C@@H](C1)O2` belongs 1.46%. To `COC1CCN(CCNC(=O)NCC(C)c2cccc(C)c2)CC1` (stereo not given) belongs -16.8%; to `Cn1cc(CN2CC[C@H]3O[C@H](C(=O)NC4CC4)CC[C@H]32)c2ccccc21`, -3.06%. For `O=C1CC(c2ccccc2)c2sc(C(=O)O)c(-c3ccccc3)c2N1` (stereo not given), the Percent Effect was -0.766%.

For `Cn1cc(N2C(=O)CC[C@@H]3[C@H]2CCN3Cc2ccncc2)cn1`, the Percent Effect was determined as 0.381%. On to `Cc1cccc(CN2C(=O)C[C@H]3[C@@H]2CCN3Cc2ccc(F)cc2)n1`, for which the Percent Effect is 9.41%. As for `O=C(COCCOc1ccccc1)NC1CCN(c2ncccn2)CC1`, the Percent Effect was -6.77%. As for `COCCC(Cc1cccc(Br)c1)C(=O)N(C)C` (stereo not given), the Percent Effect is -3.54%. For `Cc1nnc(N2C[C@H](Oc3ccccn3)[C@H]3OCCC[C@H]32)s1` the value was 4.91%; for `Cc1nc(C2CCCN(C(=O)c3cc(Cl)c[nH]3)C2)no1` (stereo not given), 2.57%; for `Cc1cnc(N2CCN(C)CC2)nc1-c1ccnn1C`, 5.03%. As for `CC(=O)Nc1ccc(Oc2ccc(CN3CCCC3)cc2F)cc1`, the Percent Effect came to 9.5%. To `O=S(=O)(CCCn1cncn1)Cc1ccccc1Cl` belongs 0%; to `Cc1nc(-c2ccc(CC(=O)N3CCNC(=O)C3)cc2)cs1`, -8.27%. Turning to `Cc1nc(-c2ccc(CC(=O)N3CCN(C(=O)C4CC4)CC3)cc2)cs1`, the Percent Effect is -8.67%. `COCC(C)N1CCN(CCc2ccc3c(c2)CCO3)CC1` (stereo not given): the Percent Effect is 4.17%. Regarding `CCO[C@H]1CN(C(=O)c2ccnnc2)[C@@H]2COC[C@H]12`, the Percent Effect was -7.56%.

Take `CN(Cc1nnc2n1CCC2)S(=O)(=O)c1ccc(Br)cc1Cl`: the Percent Effect was -1.49%. To `CC(C)CN1CC[C@@H]2[C@@H]1CCN2S(=O)(=O)c1cn(C)cn1` belongs 4.68%; to `CCc1ncncc1C(=O)NCCNS(=O)(=O)c1ccc(C)cc1`, 3.17% and 20.9%; to `O=C([C@@H]1C[C@@H]2CCN(c3cccc(F)c3)C[C@H]2O1)N1CCCC1`, -8.02%. For `CC1CCCN(C(=O)c2csc(S(N)(=O)=O)c2)CC1` (stereo not given), the Percent Effect came out at -0.441%. Consider `COCCC(=O)NC[C@H]1CC[C@H](C(c2ccccn2)N(C)C)CC1` (stereo not given in full), for which the Percent Effect is -1.84%. For `Cc1occc1C(=O)N1C[C@H]2CCCC(OCc3cccnc3)[C@H]2C1` (stereo not given in full) the value was 7.49%. For `c1cnc(N2CCO[C@H]3[C@H](OCC4CCOCC4)CC[C@@H]32)nc1` the value was 1.73%; for `COc1cccc(CN2C[C@H]3CC[C@H]2C3)c1OCCN1CCOCC1`, 4.29%. To `CCOCC1CCN(C(=O)C(c2c(F)cccc2F)N(C)C)CC1` (stereo not given) belongs -0.163%. Turning to `Cc1ccc(S(=O)(=O)NCCNC(=O)c2cncnc2C)cc1`, the Percent Effect was 5.91%. For `Cc1cccc(CN2CC[C@@H]3[C@@H]2CCN3C(=O)c2cnoc2C)n1` the value was 8.49%. Consider `O=C(O)COc1ccc(CN2CCCC(Cc3cccnc3)C2)cc1` (stereo not given), for which the Percent Effect turned out to be 0.485%. As for `CS(=O)(=O)N1CC[C@H]2[C@H](C[C@@H](Cn3cncn3)N2CC2CC2)C1`, the Percent Effect was 5%. For `Nc1cc(O)nc(CCNC(=O)CC[C@@H]2CCCN3CCCC[C@H]23)n1`, the Percent Effect amounted to -3.91%. For `CC(=O)N1C[C@H]2CNC[C@@]2(C(=O)NCCCOc2cccnc2)C1` the value was 3.58%.
